A short description of test [1]: APR_HepG2_NuclearSize_24hr: Apredica 24-hour HepG2 Assay for Nuclear Size (AID 2282907). The note with it: high-content imaging, actives raise or lower the signal. In outline:
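Nuclear size is measured by fluorescence high-content imaging of Hoechst-labelled HepG2 nuclei after 24 hr of treatment (0.39–200 uM, 0.5% DMSO). Cells are fixed in 3.7% formaldehyde before staining, and DMSO serves as the baseline for bidirectional curve fitting.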

Test [2] in a line: APR_HepG2_CellLoss_24hr: Apredica 24-hour HepG2 Assay for Cell Loss (AID 2282908).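 On AC50: fit in both directions so a hit may be cell loss or gain.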 The following applies: high-content imaging. The method, boiled down:
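Nuclear count serves as the viability measure: treated cells are fixed, permeabilized and labelled with Hoechst 33342, and six images per well are analysed to identify valid nuclei. Doses span 0.39–200 uM, and activity in either direction is scored against DMSO.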

Test [3] in a line: APR_HepG2_MicrotubuleCSK_24hr: Apredica 24-hour HepG2 Assay for Microtubule CSK Stabilty (AID 2282909). The note with it: HepG2 microtubule cytoskeleton imaging, actives raise or lower the signal. The method, boiled down: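 Compounds were applied to HepG2 cells for 24 hours across 0.39–200 uM in duplicate, with final DMSO at 0.5% v/v. Fixed, permeabilized cells were labeled for alpha-tubulin and nuclei, and tubulin fluorescence was quantified by imaging, fitted bidirectionally against DMSO.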

Test [4] can be described thus: APR_HepG2_MitoticArrest_24hr: Apredica 24-hour HepG2 Assay for Mitotic Arrest (AID 2282910). The following applies: high-content imaging, actives raise or lower the signal. The method, boiled down:
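HepG2, 24 hr dosing, 0.39–200 uM, 0.5% DMSO final. Formaldehyde-fixed, Triton-permeabilised, anti-phospho-histone H3 plus Hoechst. ArrayScan imaging at 20x; bidirectional fit vs DMSO baseline.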

Test [5] can be described thus: APR_HepG2_MitoMembPot_24hr: Apredica 24-hour HepG2 Assay for Mitochondrial Membrane Potential (AID 2282911). The note with it: imaging, actives raise or lower the signal. In outline:
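HepG2 human liver cells were exposed 24 hr to compounds at 0.39–200 uM (final DMSO 0.5% v/v) in duplicate. MitoTracker Red CMXRos (250 nM, 30 min) was loaded before formaldehyde fixation; fluorescence was imaged by ArrayScan HCS and fitted bidirectionally versus DMSO.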

Test [6] can be described thus: APR_HepG2_MitoMass_24hr: Apredica 24-hour HepG2 Assay for Mitochondrial Mass (AID 2282912). The following applies: high-content imaging, actives raise or lower the signal. In outline:
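After 24 hr of treatment at 0.39 to 200 uM, HepG2 cells take up 250 nM MitoTracker Red CMXRos for 30 min and are then fixed with 3.7% formaldehyde. Per-well images are quantified, and any change in either direction is scored against solvent.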

The nature of test [7]: APR_HepG2_p53Act_24hr: Apredica 24-hour HepG2 Assay for p53 Activation (AID 2282913).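 Further: p53 protein immunofluorescence averaged per cell in HepG2 with Hoechst nuclei.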 The note with it: high-content imaging, actives raise or lower the signal. The method, boiled down: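 HepG2 cells exposed 24 hr to compounds at 0.39–200 uM (10 concentrations, duplicate), final DMSO 0.5% v/v. After formaldehyde fixation and Triton permeabilization, p53 was immunolabeled (sheep anti-p53, Cy5 secondary) with Hoechst 33342 nuclear counterstain, then imaged by high-content fluorescence microscopy.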

Test [8] in a line: APR_HepG2_CellCycleArrest_72hr: Apredica 72-hour HepG2 Assay for Cell Cycle Arrest (AID 2282914). The following applies: high-content imaging, actives raise or lower the signal. The method, boiled down:
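HepG2 cells were exposed to compounds at 0.39–200 uM (0.5% v/v DMSO final, duplicates) for 72 hr, fixed in 3.7% formaldehyde, permeabilized and stained with Hoechst 33342. Nuclear DNA content was quantified by high-content imaging; gain or loss of signal was fitted bidirectionally against DMSO.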

The nature of test [9]: APR_HepG2_CellLoss_72hr: Apredica 72-hour HepG2 Assay for Cell Loss (AID 2282915). The note with it: high-content imaging. The method, boiled down: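 HepG2 cells exposed 72 h to compound at 0.39–200 uM (10 concentrations, duplicate) in 0.5% DMSO. Fixed with 3.7% formaldehyde and Hoechst 33342-stained. Imaged at 20x; nuclear count gives cell number, fitted bidirectionally versus DMSO.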

A short description of test [10]: APR_HepG2_P-H2AX_72hr: Apredica 72-hour HepG2 Assay for H2AX Phosphorylation (AID 2282916).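 Further: phospho-histone H2A.x immunostain intensity per cell marking DNA damage.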 The note with it: imaging, actives raise or lower the signal. In outline: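 Human hepatoma HepG2 cells are dosed across ten concentrations (0.39 to 200 uM, 0.5% v/v DMSO) and incubated 72 hr. Phospho-histone H2A.x is then detected by antibody staining alongside c-Jun and Hoechst, and quantified by automated fluorescence imaging.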

Test [11] in a line: APR_HepG2_MitoMembPot_72hr: Apredica 72-hour HepG2 Assay for Mitochondrial Membrane Potential (AID 2282917). The note with it: imaging, actives raise or lower the signal. The method, boiled down: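 HepG2 cells dosed 72 hr with compound at 0.39–200 uM in duplicate, 0.5% v/v DMSO final. Mitochondria stained with 250 nM MitoTracker Red CMXRos for 30 min before formaldehyde fixation, imaged by high-content fluorescence; bidirectional fit versus DMSO.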

Test [12] in a line: APR_HepG2_MitoticArrest_72hr: Apredica 72-hour HepG2 Assay for Mitotic Arrest (AID 2282918). The note with it: high-content imaging, actives raise or lower the signal. The method, boiled down:
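HepG2 cells were exposed for 72 hr to compound at 0.39–200 uM (10 concentrations, duplicate) in 0.5% v/v DMSO, fixed in 3.7% formaldehyde, immunostained for phospho-histone H3 with Hoechst 33342 and imaged by high-content fluorescence; bidirectional fits versus DMSO.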

Test [13] in a line: APR_HepG2_MicrotubuleCSK_72hr: Apredica 72-hour HepG2 Assay for Microtubule CSK Stabilty (AID 2282919). The note with it: HepG2 microtubule cytoskeleton, high-content imaging, actives raise or lower the signal. In outline: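 HepG2, 72 hr cmpd exposure, 0.39–200 uM (10 pts, duplicate), 0.5% DMSO. 3.7% formaldehyde fix, 0.5% Triton perm, anti-alpha-tubulin/Cy5 plus Hoechst. HCS fluorescence intensity; bidirectional fit vs DMSO baseline; taxol as positive control.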

Test [14] is described as follows: APR_HepG2_P-H2AX_24hr: Apredica 24-hour HepG2 Assay for H2AX Phosphorylation (AID 2282920). The following applies: high-content imaging, actives raise or lower the signal. The method, boiled down: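 HepG2 human liver cells were exposed for 24 hr to compounds at 0.39–200 uM in duplicate, with 0.5% v/v DMSO final. Fixed cells were immunostained for phospho-histone H2A.x plus Hoechst 33342, imaged by HCS fluorescence, and fitted bidirectionally against DMSO.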

A short description of test [15]: APR_HepG2_StressKinase_72hr: Apredica 72-hour HepG2 Assay for Stress Kinase (AID 2282921). The following applies: HepG2 stress kinase (phospho-c-Jun) imaging, actives raise or lower the signal. In outline: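 After a 72 h compound treatment spanning 0.39 to 200 uM, formaldehyde-fixed cells are labelled for phosphorylated c-Jun and nuclei, imaged by automated fluorescence microscopy, and activity is fitted in both directions relative to DMSO controls.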

A short description of test [16]: APR_HepG2_StressKinase_24hr: Apredica 24-hour HepG2 Assay for Stress Kinase (AID 2282922). The note with it: HepG2 stress kinase (phospho-c-Jun) imaging, actives raise or lower the signal. In outline:
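Read-out: phospho-c-Jun immunofluorescence (Cy3 secondary) quantified by high-content imaging at 20x, nuclei defined by Hoechst 33342. Human HepG2 liver cells dosed 24 hr, 0.39–200 uM, DMSO 0.5% v/v; gain or loss of signal fitted relative to DMSO.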

Test [17] is described as follows: APR_HepG2_p53Act_72hr: Apredica 72-hour HepG2 Assay for p53 Activation (AID 2282923).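 Further: average cellular p53 protein immunofluorescence intensity in HepG2 cells.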 The following applies: high-content imaging, actives raise or lower the signal. In outline:
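Imaging-based endpoint: after 72 hr compound exposure (up to 200 uM, 0.5% DMSO), fixed and permeabilized monolayers were labelled with anti-p53 antibody and imaged; signal change in either direction was fitted relative to DMSO controls.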

The nature of test [18]: APR_HepG2_MitoMass_72hr: Apredica 72-hour HepG2 Assay for Mitochondrial Mass (AID 2282924).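 Further: MitoTracker Red CMXRos stain intensity per cell imaged as mitochondrial mass.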 The note with it: high-content imaging, actives raise or lower the signal. In outline:
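Read-out: MitoTracker Red fluorescence intensity from automated imaging (20x, six fields per well) in human HepG2 liver cells. Dosing ran 72 hr, 0.39–200 uM, 0.5% DMSO; bidirectional curve fitting versus DMSO baseline.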

A short description of test [19]: APR_HepG2_NuclearSize_72hr: Apredica 72-hour HepG2 Assay for Nuclear Size (AID 2282925). The note with it: high-content imaging, actives raise or lower the signal. The method, boiled down: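 Read-out: nuclear diameter from Hoechst 33342 images (ArrayScan, 20x, six fields/well), via cell-cycle image analysis. HepG2 were dosed 0.39–200 uM for 72 hr in 0.5% DMSO. Bidirectional fit relative to DMSO.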

Experimental findings from PubChem BioAssay (EPA / NIEHS) are described below.

As a reminder, the AC50 is the concentration giving half of the maximal activity seen.

“And” between values parts separate entries of the source, which are not always exact repeats. Equal entries are not always repeated. The source holds several records for some structures; these can differ, active in one and inactive in another. The source made the active and inactive calls. How the source made its calls: active means hit-call score of the fitted dose curve at least 0.9, where 1 is the maximum; inactive means score below 0.9.

`CCSC(=O)N(CC(C)C)CC(C)C`: the compound was called inactive in test [1], in test [2], in test [3], in [4], in test [5] and in test [6]. The outcome in test [7], in [8], in [9], in test [10], in test [11] and in test [12] was inactive. Besides, the compound was called inactive in test [13], in test [14], in test [15], in test [16], in test [17] and in [18]. Also, in test [19], the outcome was inactive.

With `c1ccc(Nc2ccccc2)cc1`, the call in [1], in [2], in [3], in test [4], in test [5] and in [6] was inactive. The call in [7], in test [8], in test [9], in [10], in test [11] and in [12] was inactive. Besides, the compound was called inactive in test [13], in test [14], in [15], in test [16], in test [18] and in [19].

In the case of `C#CCOC(=O)[C@@H](C)Oc1ccc(Oc2ncc(Cl)cc2F)cc1`, the call in test [1], in test [2], in [3], in [4], in [5] and in test [6] was inactive. Besides, the result in [7], in test [8], in test [9], in [10], in test [11] and in [12] was inactive. Also, the outcome in [13], in test [14], in test [15], in test [16], in test [18] and in test [19] was inactive.

On to `CCCOC(=O)NCCCN(C)C`, for which the compound was called inactive in test [1], in [2], in test [3], in test [4], in test [5] and in test [6]. Further, the result in [7], in test [8], in test [9], in [10], in test [11] and in [12] was inactive. Moreover, the result in test [13], in test [14], in test [15], in test [16], in test [18] and in [19] was inactive.

Take `CC(C)(C)[C@@H](O)[C@@H](Cc1ccc(Cl)cc1)n1cncn1`: the call in test [1], in test [2], in test [3], in test [4], in test [6] and in [7] was inactive. The result in test [8], in test [10], in test [11], in [12], in test [13] and in test [14] was inactive. For the same compound, the compound was called inactive in [15], in test [16], in test [18] and in test [19]. Further, the AC50 in [5] was 15.8 µM (active); in test [9] it was 33.4 µM (active).

Regarding `CC(C)(c1ccc(O)cc1)c1ccc(O)cc1`, the compound was called inactive in test [1], in [2], in test [3], in test [4], in test [5] and in test [6]. Also, the outcome in [7], in test [8], in [10], in test [11], in test [12] and in [13] was inactive. Further, the compound was called inactive in test [14], in test [15], in [16], in test [18] and in test [19]. For the same compound, the AC50 was 106 µM (active) and 107 µM (active) and 100 µM (active) in test [2]; 103 µM (active) in test [3]; 12.7 µM (active) and 30.5 µM (active) and 101 µM (active) in test [5]; 109 µM (active) and 122 µM (active) in test [6]; 109 µM (active) [middle of 4 runs] in [9]; 114 µM (active) and 105 µM (active) in test [10]. The AC50 in test [11] was 101 µM (active) and 81.5 µM (active) and 107 µM (active); in test [14], 170 µM (active) and 110 µM (active); in test [15], 102 µM (active); in test [18] it was 122 µM (active).
